Test results published in PubChem BioAssay.
Activity calls are given as the source filed them. The rule behind the calls is not given here.

molecular target: Pantothenate synthetase (Mycobacterium tuberculosis (strain ATCC 25618 / H37Rv)) (UniProt P9WIL5); experiment: Coupled enzyme confirmation of inhibitors against recombinant Mtb PanC (AID 375); settings: coupled enzyme assay; at 10 µM, hits give high values;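 note: 0% = full reaction with vehicle and 100% = no enzyme background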
Sequence (P9WIL5 whole entry, looked up): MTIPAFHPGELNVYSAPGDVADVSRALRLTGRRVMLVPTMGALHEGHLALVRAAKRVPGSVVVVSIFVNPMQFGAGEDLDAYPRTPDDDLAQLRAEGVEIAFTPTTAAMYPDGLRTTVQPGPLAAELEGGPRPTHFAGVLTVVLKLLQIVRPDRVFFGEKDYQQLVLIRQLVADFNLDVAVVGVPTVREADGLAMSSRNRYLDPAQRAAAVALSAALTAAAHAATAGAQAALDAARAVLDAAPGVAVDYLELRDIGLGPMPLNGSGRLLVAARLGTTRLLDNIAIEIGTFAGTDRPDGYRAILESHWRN

Row | SMILES | inhibition
1 | O=C(NC1CCCC1)c1ccc2nc[nH]c2c1 | 0% (inactive)
2 | C1CCc2nnc(-c3nnc4n3CCCCC4)n2CC1 | 10% (inactive)
3 | CCn1nc(NC(=O)c2cccnc2)c2cc3ccccc3nc21 | 0% (inactive)
4 | Cc1ccc(CCNC(=O)CC2Oc3ccc(C)cc3NC2=O)cc1 (stereo not given) | 0% (inactive)
5 | COc1ccc(-c2cnc(SCC(=O)Nc3ccc4c(c3)OCO4)n2Cc2ccco2)cc1 | 0% (inactive)
6 | O=S1(=O)CCC(N=Cc2cc(Br)ccc2O)C1 (stereo not given) | 0% (inactive)
7 | CCC1CCCCN1CCNS(=O)(=O)c1ccc2c(c1)oc(=O)n2C (stereo not given) | 1% (inactive)
8 | CCC(=O)Nc1c(C#N)c2nc3ccccc3nc2n1-c1ccccc1C | 16% (inactive)
9 | Cn1cccc1C(=O)NC(=O)CSc1nnc(C2CC2)n1-c1ccccc1 | 0% (inactive)
10 | CCC(=O)Oc1ccc(C/C(=N\O)c2ccc(O)cc2O)o1 | 0% (inactive)
11 | COc1ccccc1NC(=O)CC(NCc1ccccc1)C(=O)O (stereo not given) | 5% (inactive)
12 | CN1C(=O)CCC1(O)c1ccccc1 (stereo not given) | 0% (inactive)
13 | COc1ccc(N2C(=O)C(Cl)=C(N3CCCC3)C2=O)cc1 | 0% (inactive)
14 | COc1cc2c(cc1OC)C(C)N(C(=O)c1cc3n(n1)C(C(F)(F)F)CC(c1ccco1)N3)CC2 (stereo not given) | 6% (inactive)
15 | NC(=O)COC(=O)c1ccc(S(=O)(=O)N2CCCCCC2)cc1 | 0% (inactive)
16 | CN/C(=C/[N+](=O)[O-])NCCSCc1ccc(CN(C)C)o1 | 4% (inactive)
17 | CC(=O)Nc1ccc(S(=O)(=O)Nc2nc3c(s2)CCCC3)cc1 | 2% (inactive)
18 | Cc1sc2nc(CN3CCN(S(=O)(=O)c4cccc5nonc45)CC3)[nH]c(=O)c2c1C | 0% (inactive)
19 | CCCCN(C(=O)c1ccc(Cl)cc1)C1CC2CCC(C1)N2C (stereo not given) | 0% (inactive)
20 | Cc1ccccc1NS(=O)(=O)c1cc(S(C)(=O)=O)ccc1Cl | 0% (inactive)

Row | SMILES | inhibition
21 | CCOC(=O)CSc1nnc(-c2ccc(S(=O)(=O)N3CCOCC3)cc2)n1-c1ccccc1 | 3% (inactive)
22 | CC(C)(C)C(=O)Oc1cc(N)n(S(=O)(=O)c2ccccc2)n1 | 0% (inactive)
23 | O=C(CSc1nc2[nH]ncc2c(=O)n1-c1ccccc1Br)NCc1ccco1 | 1% (inactive)
24 | COc1ccc(C(=O)CSc2nnc(C3CCCCC3)n2N)c(OC)c1 | 0% (inactive)
25 | CCOC(=O)C1CCN(c2c(Nc3ccc4c(c3)OCCO4)c(=O)c2=O)CC1 | 0% (inactive)
26 | N#Cc1c(N2CCCC2)nc(N)c2c(N)nc(N3CCCC3)cc12 | 0% (inactive)
27 | c1ccc2c(c1)CC(N1CCCCC1)c1ccccc1N2 (stereo not given) | 0% (inactive)
28 | CC1(C)Oc2ccc3ccc(=O)oc3c2C(N2CCCCC2)C1O (stereo not given) | 0% (inactive)
29 | CCCCCCn1c(SCC(=O)OC)nc2c1c(=O)[nH]c(=O)n2C | 0% (inactive)
30 | COc1ccccc1NC(=O)c1cc2n(n1)C(C(F)(F)F)CC(c1ccc3c(c1)OCO3)N2 (stereo not given) | 0% (inactive)
31 | Cc1cc(C)nc(NS(=O)(=O)c2ccc(NC(=O)Cn3c(=O)oc4ccccc43)cc2)n1 | 1% (inactive)
32 | O=C(c1ccco1)N(Cc1cc2ccccc2[nH]c1=O)C1CCCCC1 | 0% (inactive)
33 | Cc1cccc(NC(=O)c2cc(NC(=O)c3ccco3)ccc2N2CCCCC2)c1 | 2% (inactive)
34 | CC(C)CNC(=O)C1CC(=O)OC12CCCCC2 (stereo not given) | 5% (inactive)
35 | CC(C(=O)Oc1ccc2c(c1)OCO2)N1C(=O)c2ccccc2C1=O (stereo not given) | 5% (inactive)
36 | CC(=O)c1c(C)[nH]c(C(=O)NC2=NCCS2)c1C | 0% (inactive)
37 | O=C(CN1C(=O)NC2(CCCCCC2)C1=O)N1CCC(Cc2ccccc2)CC1 | 2% (inactive)
38 | O=C(CSc1nccn1-c1cccc(Cl)c1)NC1CCCC1 | 0% (inactive)
39 | Cc1ccc(CCSCC(=O)O)cn1 | 0% (inactive)
40 | Cc1ccc(C)n1NC(=O)c1ccco1 | 0% (inactive)
